# In PubChem BioAssay AID463173 (ICCB-Longwood Screening Facility, Harvard Medical School, 2010):
# Out of some 52,000 compounds screened, about 1,700 (3.3%) were called active. The entries come from a sample that favours actives as a whole. A number with no mark means an inactive call. Cut-off read from the data, not from the text of the source: active = survival mostly below about 52% (no sharp cut-off); inactive = mostly above about 56%.
# Test system: Wild type
# Experiment: S. aureus survival, RN4220 and DeltatarO strains – OD600, teichoic acid synthesis inhibitors, primary screen (AID 463173)
# Conditions: S. aureus RN4220 wild type/DeltatarO growth, OD600, 18 h, active compounds read low, screened at 18.75 µg/mL (by protocol)
row,Structure (SMILES),survival
1,O=C(c1cc2ccc3cccnc3c2[nH]1)N1CCN(c2cccc(C(F)(F)F)c2)CC1,-2% (active)
2,CC(C)NC(=O)CCSc1nc(-c2ccc3c(c2)OCO3)cc(C(F)(F)F)n1,77%
3,O=C1c2[nH]nc(-c3ccccc3O)c2C(c2ccc(Cl)cc2)N1Cc1ccco1 (configuration not stated),-1% (active)
4,COc1ccc(CNC(=O)c2cnn(-c3ccccc3)c2-n2cccc2)cc1OC,126%
5,CCOC(=O)c1cc(-c2ccccc2)n(CCC(=O)NCCc2ccc(C)cc2)c1C,73%
6,CC(C)c1cc(-c2nc(-c3ccccc3)no2)n[nH]1,71%
7,Cc1ccc(C(C)C)c(OCC(=O)Nc2ccc(-c3nc4ncccc4o3)cc2C)c1,69%
8,O=C(Nc1ccc(N2CCC(N3CCCCC3)CC2)c(C(=O)O)c1)c1ccccc1,70%
9,O=C(CSc1n[nH]c(-c2ccccc2Cl)n1)NCCc1ccccc1,72%
10,O=C(c1cccn1-c1nnc(N2CCCCC2)s1)N1CCN(c2ccc(Cl)cc2)CC1,73%
11,COc1ccc(OC)c(NC(=O)CN2C(=O)CCc3cc(S(=O)(=O)N4CCCCC4)ccc32)c1,0% (active)
12,CC(C)Sc1ncc(Cl)c(C(=O)Nc2nc3ccc(S(C)(=O)=O)cc3s2)n1,112%
13,Cc1ccc(N2CC(NC(=O)C3CCCC3)CC2=O)cc1 (configuration not stated),55%
14,COc1ccc(C2=C(Nc3ccc(C)cc3C)c3ccccc3C2=O)cc1,76%
15,Cc1ccc(NS(=O)(=O)c2ccc3[nH]c4c(c3c2)CCCCCC4)cc1C,-3% (active)
16,O=C(c1ccc2c(c1)N(Cc1ccccc1F)C(=O)c1ccccc1S2=O)N1CCCCC1 (configuration not stated),89%
17,COc1ccc(C(=O)CC2(O)C(=O)N(Cc3ccccc3)c3ccc(Br)cc32)cc1 (configuration not stated),57%
18,Cc1ccc(Nc2ccc(N3CCN(C(=O)c4ccc([N+](=O)[O-])cc4Cl)CC3)nn2)cc1,129%
19,COC(=O)c1c(NC(=O)COc2ccc(OC)cc2)sc2c1CCC(C)C2 (configuration not stated),86%
20,CC1CCCN(S(=O)(=O)c2ccc(S(=O)(=O)N(Cc3cccs3)Cc3cccs3)cc2)C1 (configuration not stated),112%
21,Cc1ccc(Nc2c(-c3ccc(C)cc3)nc3c(C)cccn23)cc1,-1% (active)
22,COc1ccc(OC)c(NC(=O)c2cc(S(=O)(=O)NCCc3ccc(Cl)cc3)ccc2F)c1,79%
23,CCc1ccccc1N(CC)C(=O)c1c(C)oc2ncn(C)c(=O)c12,71%
24,O=C(Cn1c(=O)n(-c2ccccc2)c(=O)c2c3c(sc21)CCC3)c1ccc(Br)cc1,87%
25,CCCn1c(=O)n(-c2ccccc2)c(=O)c2sc3ccccc3c21,93%
26,O=C(Cn1ccc2cc(S(=O)(=O)N3CCCCC3)ccc21)NCc1cccc(Cl)c1,128%
27,CC1CCCCN1CCCNC(=O)c1ccc2c(c1)sc1nc(-c3ccc(F)cc3)cn12 (configuration not stated),26%
